L major viab: inhibitors of Leishmania major promastigote growth. Leishmania major promastigotes, resazurin fluorescence viability. inhibition, % at 10 µM. 9% of 200,000 active. AID 1063; in the data active = inhibition above about 50%;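 also: promastigotes grown with compound for 44 hours at 28 °C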
Insulin prom inh: TRM-6 insulin promoter activity inhibition; inhibition, % at 2 µM; 0.9% of 130,000 active; TRM-6 cells (human fetal islet line), insulin promoter-eGFP reporter, imaging; reporter expression induced with tamoxifen;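 active = inhibition above the mean plus 3 SD, with well images judged a real hit on visual review, cut at about 60% in these data, passing the limit was not always enough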
WT yeast gro inh: growth inhibition of WT yeast, mitochondrial fusion screen; mitochondrial fusion phenotypic screen, WT strain; 2.1% of 190,000 active; inhibition, % at 10 µM; AID 1362; in the data active = inhibition above about 58%; tested in S. cerevisiae
Insulin prom up: MIN6 insulin promoter up-regulation. 0.3% of 190,000 active. z-score at 5 µM. MIN6 insulin promoter-GFP reporter, high-content imaging; active compounds read high;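 active = z-score above 3 at 5 µM with at least 500 cells counted in the well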
Autophagy HCS: autophagy modulation, high-content screen. 0.98% of 190,000 active. MEF GFP-LC3 puncta imaging; test concentration mostly 10 µM. calls only at 10 µM (by protocol);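 active = percentage of spot-positive cells more than 3 SD above its plate mean, without a fluorescence outlier flag or 80% toxicity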;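 also: spot-positive cell cutoff set from DMSO-treated cells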
* marks the source's active call; other numbers are inactive results. Most compounds without a hit are left out; they make up all but 11% or so of the library.

What do the screens show for `Cc1ccc([N+](=O)[O-])cc1NC(=O)Nc1onc(C)c1C`?
Insulin prom up: -0.14

How did CNC(=O)c1ccc(NC(=O)/C=C/c2cccc(F)c2)cc1 do in these assays?
L major viab: -2.4; Insulin prom inh: 11.1; WT yeast gro inh: -1.1; Insulin prom up: -0.68; Autophagy HCS: inactive

How did O=C(NNC(=O)C1CCCCC1)C(=O)NC1CCCCC1 do in these assays?
L major viab: 0.0; Insulin prom inh: -30.0; WT yeast gro inh: 11.7; Insulin prom up: -0.29; Autophagy HCS: inactive

Results for Cc1ccc2ccc(C(Nc3ccccn3)c3ccccc3)c(O)c2n1 (centres undefined) ?
L major viab: 99.6*; WT yeast gro inh: -11.9; Insulin prom up: -0.88; Autophagy HCS: inactive

What do the screens show for `NNC(=O)c1ccc(Cn2cc(Cl)cn2)cc1`?
L major viab: -8.1; Insulin prom inh: -7.7; WT yeast gro inh: -7.5; Insulin prom up: -0.07; Autophagy HCS: inactive

How did O=C(NCc1ccccn1)C12CC3CC(CC(C3)C1)C2 do in these assays?
L major viab: -7.8; WT yeast gro inh: -12.3; Insulin prom up: -1.19; Autophagy HCS: inactive

How did O=C(N/N=C\c1ccc([N+](=O)[O-])o1)C1COc2ccccc2O1 (centres undefined) do in these assays?
L major viab: 100.0*; WT yeast gro inh: 3.3; Insulin prom up: 0.88; Autophagy HCS: inactive

How did CCOC(=O)C1C(=O)C=C(c2ccc(Br)cc2)CC1c1ccco1 (centres undefined) do in these assays?
L major viab: 4.8; Insulin prom inh: -39.5; WT yeast gro inh: 62.4*; Insulin prom up: -0.54; Autophagy HCS: inactive

How did COc1ccc(N(C)S(=O)(=O)c2cccc(C(=O)OC(C(=O)Nc3cc(C)cc(C)c3)c3ccccc3)c2)cc1 (centres undefined) do in these assays?
L major viab: 95.7*; Insulin prom inh: -13.7; WT yeast gro inh: -2.1; Insulin prom up: -0.54; Autophagy HCS: inactive

Results for CC(C)(C)c1ccc(-c2noc(-c3ccno3)n2)cc1 ?
Insulin prom up: 0.31

How did O=C(Cn1c(=O)oc2cc(S(=O)(=O)N3CCCCCC3)ccc21)NC1CCCCCCC1 do in these assays?
L major viab: -0.9; WT yeast gro inh: 12.9; Insulin prom up: 1.29; Autophagy HCS: inactive

Results for CC1=CC2=NC(=O)/C(=C\c3cccn3CCOc3cc(C)ccc3C)C(=N)N2O1 ?
L major viab: 52.9*; Insulin prom inh: -31.0; WT yeast gro inh: 32.7; Autophagy HCS: inactive

Results for O=S(=O)(c1ccccc1)N1CCN=C1SCc1ccc(Cl)c(Cl)c1 ?
L major viab: 50.6*; WT yeast gro inh: 52.6; Insulin prom up: -1.25; Autophagy HCS: inactive

How did CC(C)(C)n1nc2c(c1NC(=O)Cc1ccccc1)CS(=O)(=O)C2 do in these assays?
L major viab: 13.1; Insulin prom inh: 55.6; WT yeast gro inh: 5.4; Insulin prom up: -0.15; Autophagy HCS: inactive

What do the screens show for `Cc1ccc2nc(N(CCN(C)C)C(=O)/C=C/c3cccs3)sc2c1`?
L major viab: 83.3*; Insulin prom inh: -10.7; WT yeast gro inh: 29.7; Insulin prom up: 0.08; Autophagy HCS: inactive

Results for O=C(c1ccccc1Cl)N(Cc1ccc(Br)cc1)N1C(=O)CCC1=O ?
L major viab: -5.4; WT yeast gro inh: 20.8; Insulin prom up: 0.27; Autophagy HCS: inactive

Results for O=C(COC(=O)c1cc(=O)[nH]c2ccccc12)Nc1nc(-c2ccccc2)cs1 ?
L major viab: -1.9; Insulin prom inh: -11.8; WT yeast gro inh: 9.6; Insulin prom up: 0.79; Autophagy HCS: inactive

How did CCc1ccc(NC(=S)NC2CC3CCC(C2)N3Cc2ccco2)cc1 (centres undefined) do in these assays?
L major viab: 94.1*; Insulin prom inh: -27.3; WT yeast gro inh: -2.0; Insulin prom up: -0.09; Autophagy HCS: inactive

Results for Cc1ccc(C(=O)NNC(=O)CSc2nnc(-c3ccncc3)n2-c2ccc(C)cc2)cc1 ?
L major viab: -7.2; Insulin prom inh: 0.0; WT yeast gro inh: 11.8; Autophagy HCS: inactive

How did CC1CCN(c2ccc(N3C(=O)C4CCCCC4C3=O)cc2[N+](=O)[O-])CC1 (centres undefined) do in these assays?
L major viab: -3.0; Insulin prom inh: -56.7; WT yeast gro inh: -10.2; Insulin prom up: -1.77; Autophagy HCS: inactive

Results for COc1cccc(/C=N/NC(=O)C(=O)Nc2ccccc2OC(F)(F)C(F)F)c1O ?
L major viab: 97.1*; Insulin prom inh: 34.5; WT yeast gro inh: 3.4; Insulin prom up: -0.62; Autophagy HCS: inactive

What do the screens show for `CCOc1cc(/C=N/NC(=O)Cc2ccc(C(F)(F)F)cc2[N+](=O)[O-])c(Br)cc1OC`?
L major viab: -7.4; WT yeast gro inh: 12.7; Insulin prom up: -0.57; Autophagy HCS: inactive

Results for CCN(CCCNC(=O)CC(C(=O)N1CCc2ccccc21)n1ccnc1)c1cccc(C)c1 (centres undefined) ?
L major viab: 99.8*; WT yeast gro inh: -2.9; Insulin prom up: -0.07; Autophagy HCS: inactive

What do the screens show for `CC1=C(C(N)=O)C(c2cccs2)n2nc(-c3cccc(C)c3)nc2N1` (centres undefined)?
L major viab: -0.6; WT yeast gro inh: 8.3; Autophagy HCS: inactive

What do the screens show for `CCO[C@H]1OC(C(=O)Nc2ccccc2)=C[C@@H](c2cn(C(C)=O)c3ccccc23)[C@@H]1CCCO`?
L major viab: 38.7; WT yeast gro inh: 55.1; Insulin prom up: -1.15; Autophagy HCS: inactive

How did C=CCNC(=O)/C(C#N)=C/c1ccc(OS(=O)(=O)c2ccc(C)cc2)c(OC)c1 do in these assays?
L major viab: 91.5*; Insulin prom inh: -42.9; WT yeast gro inh: 42.4; Insulin prom up: 0.11; Autophagy HCS: inactive

How did Cc1ccc(C2C(C#N)=C(N)OC3=C2C(=O)CC(C)(C)C3)s1 (centres undefined) do in these assays?
Insulin prom up: 0.02

How did COC(=O)c1ccc(CN2CCN(C3CCCCC3)C(CCO)C2)cc1 (centres undefined) do in these assays?
L major viab: 53.7*; WT yeast gro inh: -10.4; Insulin prom up: 0.4; Autophagy HCS: inactive

Results for NNc1ccc(Cc2ccc(Cl)cc2Cl)nn1 ?
L major viab: 91.0*; Insulin prom inh: -66.7; WT yeast gro inh: 3.0; Insulin prom up: 0.31; Autophagy HCS: inactive

What do the screens show for `CCCCCCCOC1(c2ccccc2)OC(=O)c2ccccc21` (centres undefined)?
L major viab: -1.2; WT yeast gro inh: 54.9; Insulin prom up: -0.21; Autophagy HCS: inactive

Results for COc1ccc(NC(=O)CN2CCc3ccccc3C2)cc1S(=O)(=O)N1CCOCC1 ?
L major viab: 69.8*; Insulin prom inh: 14.3; WT yeast gro inh: 14.7; Insulin prom up: 0.5; Autophagy HCS: inactive

How did CC12CCC(C(=O)Nc3ccccc3Cl)(C(Br)C1=O)C2(C)C (centres undefined) do in these assays?
L major viab: -0.3; Insulin prom inh: -53.9; WT yeast gro inh: 1.3; Insulin prom up: 0.21; Autophagy HCS: inactive

Results for CCC(C)N1C(=O)/C(=C/c2c(NCCCOC(C)C)nc3c(C)cccn3c2=O)SC1=S (centres undefined) ?
L major viab: 4.3; Insulin prom inh: -163.9; WT yeast gro inh: 15.8; Autophagy HCS: inconclusive

Compound activity (PubChem)
